Data taken from the supplement of paper PMC3334620.
The full ranking holds about 33,000 sequences; the median of “E-score (-0.5 to 0.5)” is about -0.035, and the highest 2% start at about 0.34. This is one part of a sample in which the highest values are shown more often than they occur.

The sequences below were run against T1, Mot3 (UniProt P54785) (assay: PBM E-score (8-mer binding enrichment) (E-score (-0.5 to 0.5)); higher = stronger / more preferred TF binding). Conditions: protein concentration: 200 nM; construct: GST-full length.
T1 sequence: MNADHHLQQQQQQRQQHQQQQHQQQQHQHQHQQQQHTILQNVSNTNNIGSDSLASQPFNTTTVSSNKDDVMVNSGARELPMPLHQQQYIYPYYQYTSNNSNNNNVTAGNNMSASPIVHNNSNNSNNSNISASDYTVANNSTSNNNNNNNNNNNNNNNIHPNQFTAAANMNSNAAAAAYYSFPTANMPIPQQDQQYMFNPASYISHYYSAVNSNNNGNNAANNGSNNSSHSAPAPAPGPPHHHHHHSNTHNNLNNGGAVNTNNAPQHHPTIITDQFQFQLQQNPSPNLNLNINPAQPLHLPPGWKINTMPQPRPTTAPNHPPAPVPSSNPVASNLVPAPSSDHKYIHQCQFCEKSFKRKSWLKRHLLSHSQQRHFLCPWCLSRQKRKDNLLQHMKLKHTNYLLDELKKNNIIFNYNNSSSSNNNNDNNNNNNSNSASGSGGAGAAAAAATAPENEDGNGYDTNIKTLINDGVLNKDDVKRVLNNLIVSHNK
In short: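 Using PURExpress in vitro transcription/translation, GST-tagged yeast transcription factors were made in full-length or DNA-binding-domain form. These were applied at about 100-200 nM to double-stranded universal all-10-mer Agilent arrays, and bound protein was detected with fluorescent anti-GST. Scans were normalised with masliner before the Universal PBM Analysis Suite assigned E-scores to ungapped eight-base words pooled with their reverse complements.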

Sequence | PBM E-score
AATACACT | 0.259
AAGACGCA | -0.0452
AGGGATCC | -0.223
GGGTACAA | -0.012
CATTGGAG | -0.179
CAGGCAGA | 0.0294
AAGAACTG | -0.196
ATTGCCCA | 0.0652
CGTAGGAG | -0.0892
AACATGTA | 0.42
AAGGCATT | 0.362
GGCATGGA | -0.0411
TACGCGAA | 0.221
AACTAAGA | 0.0799
TAGTGACA | 0.124
AGGGACCA | -0.201
ATGACCAT | 0.0148
GTCTATGA | 0.0543
CCCAACGA | -0.0748
AGTGCCCA | 0.137
ATACATAA | 0.308
TGTGTAAA | 0.416
CGTCTGTA | 0.135
CACACGTA | 0.208
ATCTTGGG | -0.157

Sequence | PBM E-score
CTTGCCTC | 0.425
GATCGCAA | -0.129
CAAGCGTC | -0.0912
AACCTTCA | 0.215
GTTACATA | 0.333
ACAGAACT | -0.0328
CTTAACAC | 0.333
CTCAAGAC | -0.131
CTACACAG | 0.348
CAAGGTAG | 0.0907
GAAAGGCC | -0.0302
CGCGTTAA | 0.368
CTTTCCCA | -0.0799
CTCAGGAA | 0.335
ATTACAGC | 0.127
AACACGGA | 0.252
CCTGACCG | -0.159
GCAGGAAA | 0.451
CTAATTAC | 0.289
CCCATGTC | 0.0657
ACATGATG | 0.241
GAGAAGGC | 0.258
AATGAGCT | -0.0919
TAGGAACA | 0.416
TTAAGTAA | 0.0348

Sequence | PBM E-score
AATGTAAT | 0.377
ACGTGTAA | 0.414
CAATGAGG | -0.197
TCTAGACA | 0.167
CGAGAGAG | -0.145
AGTGTAAA | 0.28
AAAGGCTG | 0.0993
CATAGGAA | 0.231
AGGAAAGC | 0.405
CGAAGGCA | 0.476
TAAGGAAA | 0.424
ATAGCACG | -0.00445
TCTACACA | 0.361
GACTGTAA | 0.147
CTAACACA | 0.313
GTACCTTA | 0.355
CCTTGTAA | 0.392
ATTACAGG | 0.359
ATACAGGA | 0.173
AGCGTGTG | 0.147
ATTTGTAA | 0.244
AGTTACGA | 0.138
ATGCCTAC | 0.424
ACGAACAT | 0.109
AAATACCC | -0.0215

Sequence | PBM E-score
GGGAAGCA | -0.178
GTACATGA | 0.328
CGTGTACA | 0.388
GGTTTTAC | 0.154
AGGCAACA | 0.482
AGTGTAAT | 0.308
ATTAGAAC | 0.0827
CGCAGGAA | 0.356
GTGAGGAA | -0.106
TAGTTCCA | 0.00515
CCTGTGTA | 0.357
AACATTTA | 0.244
CATGTATA | 0.376
CATAGGCA | 0.476
ATCAACAA | 0.224
AAATTACG | 0.249
ATCGGACA | -0.0499
GCGGTTCC | 0.0435
TCGCGTAA | 0.374
ATTGCCAG | -0.156
GACAGGCC | -0.139
ACAGGAGA | -0.0281
CGACATGC | 0.279
CTGCGTAA | 0.302
GGTTTACA | 0.333

Sequence | PBM E-score
AAAGGCTT | -0.0548
ATGAGAAC | 0.00278
ACTTGCCT | 0.479
TGCGTAAA | 0.342
ACACAGGA | 0.295
GATTAGCA | -0.0223
AGGCACCC | 0.491
AGTAGGCC | -0.1
AGGTACGG | 0.39
AAACAGCT | -0.268
AAAGGTAA | 0.324
CAGGTAAC | 0.39
ATTGCCAC | -0.0828
GCAGGAAC | 0.463
ACCTACCA | 0.12
CAATTGAA | -0.0107
AATTGCCC | 0.0147
AGCCAACG | 0.0732
GAGATTGA | -0.0729
TAAAGGGA | 0.016
CAGCGTAC | -0.0299
TCTGGTCA | -0.0723
CGGAACAG | -0.216
AGGAACCC | 0.444
ACACCTGT | 0.193

Sequence | PBM E-score
AGTACATC | 0.166
GGGCAAAA | 0.0722
AACAGCCT | 0.0281
CTGCTTGC | 0.0147
ATCTGAAC | -0.219
AGGCTCCG | 0.223
AGCAAGAA | -0.0228
CAGAAACG | 0.0904
CCAAGACG | -0.236
AACGTGTA | 0.415
CACACACA | 0.249
GTTGCCCA | 0.103
ATTACAAA | 0.347
ATAAAGCA | -0.12
CAAGGTGC | 0.0747
ACAACGGG | 0.07
ATACTTAA | 0.173
AGCCTGAT | 0.183
TCAGGCAA | 0.483
CACAGGGG | 0.118
CGATGGGA | -0.272
CGTGTAAC | 0.351
GAAGCTTC | -0.191
GTCGTGGA | -0.26
GCCTTTAC | 0.357

Sequence | PBM E-score
TTGTTAAA | 0.256
GGCTCGTA | 0.112
ACCTCAGC | -0.124
AACAGGCG | 0.167
GCCTCGCC | -0.17
AATACACG | 0.394
AACAGGCT | 0.305
AATCAAGC | -0.177
AAAGGCCT | -0.0542
GCGGTCAA | -0.0964
CGGAACGA | 0.0162
ACGTGCCA | 0.00099
GATCTAGC | -0.194
GTCATGTA | 0.356
ACGAGAAC | 0.0296
ACGGTTGG | -0.106
GACTGGTA | -0.00685
GGCGTTAA | 0.149
CAGAAATG | 0.00635
TGTACACA | 0.34
CACAGGCG | 0.277
GACTGCTA | -0.251
GATTACTA | 0.122
AGGCACAT | 0.49
CTTGTTAC | 0.158

Sequence | PBM E-score
AGTTTTCA | -0.204
AGTGGGAT | -0.0984
GGCAGGAA | 0.419
CTCGAGAG | -0.177
ATGGATTG | 0.0625
CTTTTACA | 0.345
GGACAAAC | 0.0402
CGGAACCC | -0.0527
AGGTTGAT | -0.099
CGGCAAGC | -0.0333
GAGTTAAC | 0.0651
CTCATGTA | 0.359
AGGGGTGG | -0.248
GAGTGTAA | 0.249
ACTGTAAG | 0.0605
CCGTTCTA | 0.17
CCCTACAC | 0.187
AACGTGCA | 0.136
AGTCAGTG | -0.157
ACGGCCTA | -0.0205
ATAGGCAG | 0.234
CCATCCGC | -0.164
GTGCCTAA | 0.49
AAAAGGAT | 0.157
GGTGTTTA | 0.0636

Sequence | PBM E-score
GGCAGGGA | -0.158
GAATACAA | 0.214
GTAGGCCA | 0.00764
TAGCGGAA | -0.15
CATTAACA | 0.299
AGTGTGCC | 0.355
ATGAACTC | -0.14
CGCTCATA | -0.225
ACGGCACT | -0.139
GAGTAATA | 0.147
GGTGCCAC | -0.168
CCCGTGGA | -0.314
ACGCACCT | 0.129
AATTTTAT | 0.0903
CGGGCACA | 0.0796
ATACTGCC | -0.204
ACTGAATC | -0.0804
AGTGTCGC | -0.0232
CCTCGTAG | 0.0397
CGGAAATC | -0.109
